# Bioassay records deposited in PubChem by several laboratories.
# The list is not random: actives were taken first. Their share in the collection is about 2.7%.
# SENP7 block: inhibitors of human SENP7 protease. Q9BQF6. recombinant SENP7, Z-RLRGG-aminoluciferin luminescence, 40 min. inhibition, % at 5 µM. 1.5% of 330,000 active. AID 434973;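 active = inhibition above about 50% at the single test dose, limit read from the data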;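 note: plate controls were DMSO with enzyme for no effect and no enzyme buffer wells for full effect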
# SENP6 inh: inhibitors of human SENP6 protease | inhibition, % at 10 µM | 1.8% of 330,000 active | Q9GZR1 | Recombinant SENP6 catalytic domain, aminoluciferin luminescence;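 active = inhibition above about 50% at the single tested dose, limit read from the data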;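 note: plate controls were DMSO wells with enzyme for no effect and DMSO wells lacking enzyme for full effect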
# Target sequence (Q9GZR1 628-1112 limits assumed): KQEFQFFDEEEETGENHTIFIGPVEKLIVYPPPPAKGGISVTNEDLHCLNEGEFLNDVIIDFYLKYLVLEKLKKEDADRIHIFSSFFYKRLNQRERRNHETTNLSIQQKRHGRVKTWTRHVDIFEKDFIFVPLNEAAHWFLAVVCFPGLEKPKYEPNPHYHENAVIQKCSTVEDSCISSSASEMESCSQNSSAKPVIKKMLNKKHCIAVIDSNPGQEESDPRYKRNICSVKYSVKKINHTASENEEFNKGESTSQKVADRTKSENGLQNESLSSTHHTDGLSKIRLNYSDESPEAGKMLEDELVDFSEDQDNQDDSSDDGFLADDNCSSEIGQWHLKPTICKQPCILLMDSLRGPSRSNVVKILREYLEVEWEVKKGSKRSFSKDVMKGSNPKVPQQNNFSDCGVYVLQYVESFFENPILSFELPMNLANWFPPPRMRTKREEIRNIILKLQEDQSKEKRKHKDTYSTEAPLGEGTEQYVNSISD
# HSP90 inh: blocks HSP90-mediated luciferase refolding in reticulocyte lysate; inhibition, % at 5.6 µM; 0.91% of 290,000 active; AID 1789; Rabbit reticulocyte lysate, luciferase refolding luminescence, 3 h;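 active = inhibition above the screen-wide mean plus 3 SD, computed separately per campaign, cut at about 16% in these data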;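 note: 0% = DMSO wells and 100% = 60 µM geldanamycin wells; inhibitors lower the luminescence because luciferase stays unfolded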
# SENP8 block-1: SENP8 (human) protease inhibition | recombinant SENP8, Nedd8 substrate fluorescence | 0.64% of 360,000 active | Q96LD8 | inhibition, % at 20 µM; in the data active = inhibition mostly above about 40%, no sharp cut-off; inactive = mostly below about 27%
# SENP8 block-2: inhibitors of human SENP8 protease; AID 2540; 1.2% of 330,000 active; purified SENP8, Z-RLRGG-aminoluciferin cleavage, luminescence; inhibition, % at 10 µM; Q96LD8; in the data active = inhibition above about 50%
# SENP8 confirm: confirmation of human SENP8 protease inhibitors. inhibition, % at 12.5 µM. 40% of 6,200 active. Recombinant SENP8, Z-RLRGG-aminoluciferin luminescence, 60 min. shares compounds with SENP7 block;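 active = mean inhibition across replicates above about 50%, limit read from the data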
# SENP6 confirm: human SENP6 inhibition, confirmed; recombinant SENP6, Z-RLRGG-aminoluciferin luminescence; inhibition, % at 12.5 µM; AID 488915; 58% of 6,200 active; shares compounds with SENP7 block
# SENP7 conf: human SENP7 inhibition, confirmed | shares compounds with SENP7 block | recombinant SENP7, Z-RLRGG-aminoluciferin luminescence, 40 min | inhibition, % at 12.5 µM | 69% of 6,200 active | AID 488917
# Casp3 SENP sel: selectivity test for SENP inhibitors: human caspase-3 inhibition. 60% of 6,200 active. inhibition, % at 12.5 µM. purified caspase-3, Z-DEVD-aminoluciferin luminescence, 60 min. shares compounds with SENP7 block;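 active = mean inhibition above about 50%, limit read from the data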;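 note: plate controls were enzyme with DMSO for no effect and wells without caspase-3 for full effect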
# SENP luc ctr: counter-screen for SENP inhibitors: luminescence interference. inhibition, % at 12.5 µM. shares compounds with SENP7 block. 39% of 6,200 active. Pre-incubated SENP8/Z-RLRGG-aminoluciferin, luciferase luminescence interference;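 active = mean inhibition above about 50% when retested at one dose, limit read from the data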;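 note: plate controls were DMSO wells with completed reaction for no effect and substrate without enzyme for full effect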
# The depositor's hits bear a star; i = inactive; nt = not tested or not shown.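 Rule for the calls, unless noted: active = mean inhibition above about 50% in the one-dose retest (limit read from the data); inactive = the rest.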
SMILES,SENP7 block,SENP6 inh,HSP90 inh,SENP8 block-1,SENP8 block-2,SENP8 confirm,SENP6 confirm,SENP7 conf,Casp3 SENP sel,SENP luc ctr
Cc1ccc(O)c(N=Nc2ccccc2)n1,100*,93*,nt,8,95*,95*,98*,103*,96*,62*
CCC(=O)Nc1ccc2c(c1)C(=O)c1ccccc1C2=O,38,16,-2,18,8,nt,nt,nt,nt,nt
N=C1/C(=C/c2ccc(-c3cccc(C(=O)O)c3)o2)C(=O)N=C2SC(CC(=O)N3CCOCC3)=NN12,0,6,2,9,7,nt,nt,nt,nt,nt
OCCNCc1cc(Br)ccc1OCc1ccc(Cl)cc1,-8,-5,-3,16,-11,nt,nt,nt,nt,nt
CC(=O)c1sc(NC(=O)c2cc(=O)c3ccccc3o2)nc1C,64*,82*,3,15,67*,79*,82*,96*,90*,48
COc1ccc(C(=O)CSc2nnc(Cc3ccccc3)o2)cc1,60*,-38,-2,10,-9,7,9,8,4,3
OCCC1CN(Cc2cccn2-c2cccnc2)CCN1Cc1ccc(F)cc1 (configuration not stated),-7,1,-2,17,2,nt,nt,nt,nt,nt
O=C(NC1CCCCCC1)c1cc2ccccc2oc1=O,56*,73*,10,-136,40,50*,60*,68*,63*,19
CCC(Oc1ccc2c(c1)C(=O)CC(C)(C)O2)C(=O)NCCN1CCCCCC1 (configuration not stated),-2,-1,0,i,5,nt,nt,nt,nt,nt
Cc1nn(C)cc1/C=C/C(=O)c1ccc(O)cc1,-4,53*,-3,-4,31,-10,-16,-13,4,38
Cc1cc(Br)ccc1NC(=O)CCN1C(=O)c2ccncc2C1=O,4,-1,-1,15,-1,nt,nt,nt,nt,nt
CCOC(=O)NC(=O)/C(N=Nc1cccc(C(F)(F)F)c1)=C(\C)O,-2,-11,4,14,-8,nt,nt,nt,nt,nt
CN(C)c1ccc(-c2nn3c(-c4cccnc4)nnc3s2)cc1,-1,-10,nt,nt,-7,nt,nt,nt,nt,nt
O=C1/C(=C/c2cccs2)Sc2ccccc21,93*,86*,-2,-213,81*,3,41,58*,39,26
Cc1ccccc1-c1nnc(-c2ccc(Br)cc2)o1,67*,75*,-5,2,33,14,13,22,30,7
C/C(=C\C(=O)c1ccc(C)cc1)Nc1cccc(O)c1,-21,84*,-6,16,76*,82*,87*,98*,70*,88*
CCNc1nc(N)nc(-c2cc(Cl)ccc2O)n1,65*,83*,4,-297,55*,72*,69*,90*,44,10
O=c1[nH]c2ccccc2cc1-c1noc(-c2cccnc2)n1,-4,18,0,-308,6,nt,nt,nt,nt,nt
O=C(Nc1cccnc1)c1ccc(-c2ccc(Cl)cc2)o1,5,-20,-4,4,-6,nt,nt,nt,nt,nt
Cc1ccc(-c2nc(N/N=C/c3cccc([N+](=O)[O-])c3)c3ccccc3n2)cc1,-3,14,1,19,-5,nt,nt,nt,nt,nt
CCCc1[nH]n(-c2nc3ccccc3s2)c(=O)c1C=NCCCOC,8,-4,2,20,0,nt,nt,nt,nt,nt
Cc1cc(NS(=O)(=O)c2ccc(NC(=O)Nc3ccc4c(c3)OCO4)cc2)no1,47,67*,-2,13,34,55*,51*,82*,76*,38
Cc1cc(C(=O)COC(=O)c2ccc3c(c2)OCO3)c(C)n1Cc1cccs1,-5,-69,8,5,-3,nt,nt,nt,nt,nt
CC(NC(=O)CN(C1CCCCC1)S(C)(=O)=O)c1ccccc1 (configuration not stated),-5,-11,1,5,3,nt,nt,nt,nt,nt
N/C(=N\OC(=O)c1cccc(Br)c1)c1ccncc1,21,-12,1,-9,5,nt,nt,nt,nt,nt
SMILES,SENP7 block,SENP6 inh,HSP90 inh,SENP8 block-1,SENP8 block-2,SENP8 confirm,SENP6 confirm,SENP7 conf,Casp3 SENP sel,SENP luc ctr
O=C1C=C(N2CCOCC2)CCC1,-5,0,nt,6,-4,nt,nt,nt,nt,nt
Cn1cc(Br)c(C(=O)Nc2ncc(Br)s2)n1,70*,28,-3,-23,-9,-6,-2,-3,16,-1
Oc1ccc(/C=N/Nc2cccc(Cl)n2)c(O)c1,98*,97*,-4,-35,97*,99*,99*,102*,96*,98*
O=C(CSc1nnc(-c2ccccn2)n1Cc1ccccc1)N1CCOCC1,0,-5,-2,21,0,nt,nt,nt,nt,nt
O=C1c2ccccc2C(=O)C2OC12 (configuration not stated),5,37,4,nt,6,nt,nt,nt,nt,nt
Cc1ccc(Nc2nc(-c3sc(NC(=O)c4ccco4)nc3C)cs2)cc1,6,3,11,-98,6,nt,nt,nt,nt,nt
CCOC(=O)c1sc(NC(=O)c2ccc(CC)s2)nc1C,67*,-4,12,-153,-1,4,7,15,14,5
O=C(O)CN(Cc1ccccc1)S(=O)(=O)c1ccc2c(c1)OCCO2,-2,-1,5,7,-3,nt,nt,nt,nt,nt
CCCCNC(=O)C1C(c2ccccc2)=Nc2ccccc2N1C(=O)c1ccc(C(F)(F)F)cc1 (configuration not stated),nt,nt,nt,6,nt,nt,nt,nt,nt,nt
CCN(CC)CCCNC1=C(Cl)C(=O)c2ccccc2C1=O,11,75*,3,47*,22,41,67*,21,55*,3
O=C(OCc1nnc(-c2ccccc2)o1)c1ccc([N+](=O)[O-])s1,31,68*,nt,31,71*,72*,83*,40,10,-2
CC(=O)Nc1nc2ccccc2[nH]1,1,-16,0,-2,2,nt,nt,nt,nt,nt
CC(=O)Nc1ccc2oc(-c3ccccc3Br)nc2c1,59*,84*,7,-222,58*,81*,76*,90*,68*,65*
Cc1cc(OCc2ccc(C(=O)n3cccn3)o2)ccc1Cl,31,50*,10,12,40,19,38,29,18,27
N/C(=N/OC(=O)c1cccc([N+](=O)[O-])c1)c1cccc([N+](=O)[O-])c1,-5,-19,0,26,-10,nt,nt,nt,nt,nt
COc1cccc(NC(=O)Nc2nccc(C)n2)c1,55*,58*,2,1,31,30,32,71*,76*,34
